# USP1 inh – inhibitors of human USP1/UAF1 deubiquitinase | 0.23% of 390,000 active | recombinant USP1/UAF1, Ub-Rhodamine cleavage fluorescence | Potency, µM (doses to about 57.1 µM), without a hit: top-dose activity change, negative = inhibition, usual class: inhibitors | AID 743255 | O94782; active = well fitted inhibition curve with a large enough effect; inconclusive = small, poorly fitted or top-dose-only effect; inactive = no such curve, though single readings can be large or run the other way; note: potency is the fitted concentration of half-maximal effect; % is set by controls: 0 for no effect and ±100 for the full control effect; nearly all actives have a fitted effect of over 60% in size
#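 High-throughput fluorogenic screen: 1nM USP1/UAF1 complex, Ub-Rho substrate 150nM final, 50mM HEPES pH 7.8 with 0.5mM EDTA, 0.1 mg/ml BSA, 1mM TCEP and 0.01% Tween-20.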
# TRHR PAM – TRH receptor (human) allosteric enhancement | P34981 | 0.66% of 360,000 active | TRHR cells, fluo-8 calcium fluorescence, EC20 TRH enhancement | enhancement, % at 2 µM; in the data active = enhancement above about 30%; note: 0% is about no effect
# Target sequence (P34981 whole entry, looked up): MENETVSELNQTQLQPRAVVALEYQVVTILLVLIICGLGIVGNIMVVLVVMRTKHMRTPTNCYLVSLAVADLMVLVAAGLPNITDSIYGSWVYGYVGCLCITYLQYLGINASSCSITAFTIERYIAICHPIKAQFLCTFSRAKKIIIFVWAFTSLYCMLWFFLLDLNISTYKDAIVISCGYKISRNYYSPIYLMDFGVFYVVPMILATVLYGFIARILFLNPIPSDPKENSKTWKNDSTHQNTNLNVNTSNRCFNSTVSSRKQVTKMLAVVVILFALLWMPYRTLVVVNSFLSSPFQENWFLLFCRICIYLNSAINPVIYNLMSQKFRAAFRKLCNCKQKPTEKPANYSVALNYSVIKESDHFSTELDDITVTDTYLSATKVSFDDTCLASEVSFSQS
#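 TRHR-expressing cells loaded with fluo-8 calcium dye were read kinetically (ex 480/em 530) during compound addition, then stimulated with an EC20 of TRH (10 nM final). Enhancement of the Gq-mediated intracellular calcium response was scored.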
# D1 antagonist – human D1 dopamine receptor antagonism; P21728; HEK293 TREx D1 cells, calcium flux, dopamine EC80; stronger effect = lower value; activity change, negative = inhibition, % at 10 µM; 3.2% of 360,000 active; in the data active = activity change below about -30%; note: % is set by controls: 0 for no effect and ±100 for the full control effect
#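 HEK293 T-REx cells expressing inducible, force-coupled D1 receptor; no-wash Ca dye, 30–90 min RT. Cmpd → 180 s read at 1 Hz → EC80 DA → 180 s read.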
# TRHR agonist – agonists of human TRH receptor; P34981; activation, % at 2 µM; AID 493084; TRHR cells, calcium flux fluo-8, FDSS agonist mode; 0.18% of 360,000 active; note: 0% is about no effect
#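 In this calcium-flux screen, cells bearing human TRHR are dye-loaded with fluo-8, baselined for 10 cycles, then exposed to library compounds; positive kinetic calcium responses during the agonist phase mark hits, with TRH as control.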
# D1 PAM – human D1 dopamine receptor positive modulation | P21728 | potentiation, % at 10 µM | HEK293 TREx D1 cells, calcium flux, dopamine EC20 potentiation | AID 504651 | 0.036% of 360,000 active; in the data active = potentiation above about 30%; note: 0% is about no effect
# D1 agonist – activates the human D1 dopamine receptor. P21728. HEK293 T-REx D1 cells, calcium flux, agonist mode. activation, % at 2 µM. 1% of 360,000 active; note: 0% is about no effect
#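 Agonism was scored from calcium flux recorded over 180 s (1 read/s) after pintool compound addition, following a 10-cycle baseline. Cells were inducible force-coupled HEK293 TREx D1, plated overnight at 30 C and loaded with no-wash calcium dye.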
# * marks the source's active call; other numbers are inactive results; ? = inconclusive; · = not tested or not shown; ! = a repeat was not active. A selection: hits, their analogues and other compounds. The true share with any hit is near 4.4%. Cut-off read from the data, not from the text of the source, unless noted: active = activation above about 30%; inactive = the rest.
SMILES,USP1 inh,TRHR PAM,D1 antagonist,TRHR agonist,D1 PAM,D1 agonist
CCc1ccccc1NC(=O)Cn1c(=O)n(-c2ccc(C)cc2)c(=O)c2c1c1cc(C)ccc1n2C,-10%,9,-9,0,-1,2
O=C(NNc1ccc([N+](=O)[O-])cc1)c1ccccc1Cl,-2%,3,-52*,0,-4,9
CC(=O)Nc1ccc(NC(=O)Nc2ccc(C)cc2C)cc1,-18%,-6,-2,-1,-2,1
CN1C(=O)CC(c2ccco2)Sc2ccccc21 (configuration not stated),-1%,35*,-20,0,-5,2
CN(C)c1ccc(CNC(=O)C2CCN(Cc3cc4ccccc4n3Cc3ccccc3)CC2)cc1,?,2,14,0,-1,3
CCN(CC)c1ccc2cc(-c3nc(-c4ccccc4)no3)c(=O)oc2c1,?,4,-34*,55*,9,317*
Cc1[nH]n(-c2cccc3ccccc23)c(=O)c1/C=N/NC(=O)c1cccc([N+](=O)[O-])c1,-21%,4,-1,0,-3,0
CCOC(=O)C1=c2s/c(=C\c3ccncc3)c(=O)n2C(N)=C(C(=O)OC)C1c1ccncc1 (configuration not stated),-25%,13,3,0,1,2
N#Cc1ccc(OCC(=O)NCC2(N3CCCCC3)CCCCC2)cc1,-13%,-2,35,0,-3,5
O=C1NC(=O)/C(=C\c2ccccc2Oc2ccc(F)c(F)c2)S1,-10%,-2,-34*,0,-2,8
CN(C)c1ccc(CNC(=O)C2CCN(S(=O)(=O)c3ccc4[nH]c(=O)ccc4c3)CC2)cc1,?,-3,-41*,0,2,0
O=C(NC1CCCCC1)C(c1ccccc1F)N(C(=O)c1csnn1)C1CCCC1 (configuration not stated),-22%,2,-23,-1,·,61*
S=C(NCc1ccco1)N1CCN(c2nc(-c3ccc(Cl)cc3)cs2)CC1,-26%,-4,-4,1,-11,1
CCOC(=O)CSC1=NC(=O)/C(=C/c2ccc(OC)cc2)S1,-14%,0,-37*,1,-8,6
COc1ccc(CCN2C(=O)CN(C3CCCCCC3)C(=O)C2c2ccc(Cl)cc2)cc1OC (configuration not stated),-13%,-3,11,-1,-1,5
COc1ccccc1OCCCCN1CCN(c2ccccc2OC)CC1,0%,1,-15,-3,0,11
O=C1NC(=O)C(c2ccccc2[N+](=O)[O-])=C1Nc1ccc(O)c(Cl)c1,-17%,-1,-38*,1,-10,1
CCOC(=O)c1cnc(-n2nc(C)cc2C)nc1Nc1ccc2c(c1)OCO2,·,33*,-11,-1,-10,6
Cc1ccc2c(c1)sc1nc(=O)n(-c3ccc(Cl)c(Cl)c3)c(=O)n12,-14%,2,-39*!,0,1,1
Cc1ccc(C(=O)Nc2cccc(C(=O)O)c2)cc1S(=O)(=O)N1CCCC1,-16%,4,-40*,1,3,-3
O=C(Nc1cccc([N+](=O)[O-])c1)c1cc2ccccc2cc1O,-18%,-3,-42*,5,-7,24
OCC1(Cc2ccccc2)CCN(Cc2cnc(-c3ccc(Cl)cc3)nc2)CC1,-24%,-2,7,1,-6,8
COc1cccc(CNC(=O)c2cc(=O)[nH]c3ccc(S(=O)(=O)N4CCCC4)cc23)c1,-28%,4,-8,0,0,3
COc1ccc(-n2c(O)c(/C=N/NS(=O)(=O)c3ccc(C)c([N+](=O)[O-])c3)c3ccccc3c2=O)cc1OC,25µM*,2,2,1,5,0
N#Cc1cccc(NC(=O)Cn2nc(Cc3ccncc3)c3ccccc3c2=O)c1,14%,-3,7,0,1,1
SMILES,USP1 inh,TRHR PAM,D1 antagonist,TRHR agonist,D1 PAM,D1 agonist
COC(=O)c1cn(C(=O)c2cc(OC)c(OC)c(OC)c2)c2ccccc12,-24%,-3,10,-1,0,1
CCN1C(=O)c2cccc3c(N)ccc(c23)C1=O,165%,60*,-22,284*,4,231*
COc1ccc(CCNC(=O)C2CCN(Cc3nc(-c4ccccc4C)oc3C)CC2)cc1OC,-20%,-4,-40*,0,-6,37*
Cc1cccc(N(CC(=O)NC2CCCCC2)C(=O)CCCC(=O)Nc2ccccn2)c1,-6%,-5,2,0,3,-1
CCc1ccc(CNC(=O)c2ccc(OC)c(OC3CCN(C(C)C)CC3)c2)nc1,-23%,-22,-80*,0,-13,0
CC(C)c1ccc(NC(=O)CCCN2C(=O)NC(C)(C)C2=O)cc1,-19%,4,-53*,0,-4,0
CCN(CC)S(=O)(=O)c1cccc(-c2nnc(SCCOc3ccccc3)o2)c1,-9%,11,-19,2,-6,17
O=C(Cc1c[nH]c2ccccc12)Nc1cccc(S(=O)(=O)N2CCCCC2)c1,·,0,-30*,0,-8,0
Cc1cc(C)c(S(=O)(=O)c2cccc(Cl)c2)c(Cl)n1,-12%,1,-2,0,-2,3
COc1cc(OC)c(NC(=O)CN(C)S(=O)(=O)c2ccc3c(c2)CCCC(=O)N3)cc1Cl,-18%,-4,-7,-1,0,7
CCOc1cc(C(=O)Nc2ccc(-c3nc4cc(C)ccc4o3)cc2)cc(OCC)c1OCC,-12%,9,4,1,4,0
Cc1ccc(CNC(=O)C2CCCN(c3nc4c(C)cc(C)cc4s3)C2)cc1 (configuration not stated),-8%,-2,13,0,-1,0
CC1CCCCC1NC(=O)C1CCC(CNS(=O)(=O)c2cccc3cccnc23)CC1 (configuration not stated),5%,-6,-37*,1,17,1
O=C(CCCSc1ccc(Cl)cc1)Nc1cc(S(=O)(=O)N2CCOCC2)ccc1O,-11%,4,-45*,0,-5,4
O=C(O)c1ccc(CNCc2c(Cl)cccc2Cl)cc1,-10%,-1,-51*,1,-13,2
CCOC(=O)Cc1csc(NC(=O)Cc2ccc(Br)cc2)n1,-27%,-7,-37*,-2,0,4
